The values that follow come from PubChem BioAssay (NCATS).

Several values for one entry are separate records, joined by “and”; a condition that tells them apart may be missing. Equal values may be shown once. For some assays here: Entries with a potency or affinity are not part of this list. Activity calls are given as the source filed them.

For test [1] the following is noted: Ebola virus entry assay, green fluorescence channel.
The conditions of test [2]: Ebola virus entry assay, blue channel fluorescence.
The conditions of test [3]: Ebola virus entry assay, green fluorescence channel. This is another data set of the same source.
The conditions of test [4]: Ebola virus entry assay, ratio channel readout.
The conditions of test [5]: Ebola virus entry assay, blue channel fluorescence. The source holds these as a separate data set.
For test [6] the following is noted: Ebola virus entry assay, reporter ratio channel; AC50: Channel type: primary unless noted; outcome: Channel type: primary unless noted.
For test [7] the following is noted: Ebola virus entry assay, blue channel (ratio component).
For test [8] the following is noted: Ebola virus entry reporter assay, green channel fluorescence.
For test [9] the following is noted: Ebola virus entry cell assay, ratio channel.
The conditions of test [10]: Ebola virus entry assay, green channel fluorescence.
Test [11] in a line: qHTS profiling of the MIPE4 collection as inhibitors of Plasmodium falciparum (3D7) proliferation (AID 743344).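 Also: scaled between DMSO vehicle wells and 0.29 µM artemisinin as full inhibition.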 Conditions: P. falciparum 3D7 in erythrocytes, SYBR Green DNA fluorescence, 72 h; at 28.5 µM (top of the series) unless noted. In short, it runs like this: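 Erythrocytes infected with P. falciparum (0.3% parasitemia, 2.5% hematocrit) incubated with compounds 72 h at 37 C, 5% CO2. Lysis with saponin/Triton buffer containing SYBR Green I, overnight at room temperature in the dark; DNA fluorescence (485/535 nm) normalised to 0.29 uM artemisinin and DMSO.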

The conditions of test [12]: Ebola virus entry assay, ratio channel.
For test [13] the following is noted: Ebola virus entry assay, blue channel fluorescence. This is another data set of the same source.
For efficacy in this document: 0% is about no effect.

For the compound `NCC(CC(=O)O)c1ccc(Cl)cc1` (stereo not given), in test [1], the efficacy is -35.7% (inactive). The compound was classed as inactive in test [2], in test [3], in [4], in [5], in test [6] and in test [7]. Also, the compound was classed as inactive in test [8] and in test [9].
In the case of `O=C(O)C1(C(=O)O)CCC1.[NH2-].[NH2-].[Pt+2]`, the efficacy in [1] was -21.2% (inactive). The compound was called inactive in test [2], in [3], in test [4], in test [10], in [5] and in [6]. In addition, the result in test [9] was inactive.
Consider `CCCC(CCC)C(=O)O`, for which the efficacy in test [1] was -11.7% (inactive). Further, the result in test [2], in test [3], in [4], in [10], in test [6] and in test [7] was inactive. Moreover, the result in test [8] and in [9] was inactive.
Turning to `CN(C)/N=N/c1nc[nH]c1C(N)=O`, in [1], the efficacy was -24.1% (inactive). In addition, the outcome in test [2], in [3], in test [4], in [10], in test [5] and in [6] was inactive. Further, the result in [7] and in test [9] was inactive.
Regarding `O=c1[nH]cc(F)c(=O)[nH]1`, the parasite growth, % of DMSO control in [11] was found to be 42.1%. In addition, in test [1], the efficacy is 26.1% (inactive). Besides, the outcome in test [2], in test [3], in test [12], in test [10], in test [5] and in test [6] was inactive. Further, the outcome in test [7] and in test [9] was inactive.
Take `Cc1ccc(S(=O)(=O)NC(=O)NN2CCCCCC2)cc1`: the efficacy in [1] is -42.6% (inactive). Moreover, the call in test [3], in [4], in test [12], in test [10], in test [6] and in test [7] was inactive. The result in test [9] was inactive.
For `Cc1[nH]cnc1CN1CCc2c(c3ccccc3n2C)C1=O`, the efficacy in test [1] was -10.6% (inactive). For the same compound, the result in [2], in test [4], in test [13], in test [12], in [10] and in test [5] was inactive. Besides, the result in [6], in [7], in test [8] and in [9] was inactive.
Consider `COC(=O)C1=C(C)NC(C)=C(C(=O)OC(C)C)C1c1cccc2nonc12` (stereo not given), for which the efficacy in test [1] was -20.5% (inactive). In addition, the compound was classed as inactive in [3], in test [4], in [12], in test [10], in test [5] and in [6]. The result in [7], in test [8] and in test [9] was inactive.
Consider `COc1ccccc1N1CCNCC1`, for which the efficacy in [1] is 33.5% (inactive). For the same compound, the call in test [13], in test [12], in test [10] and in test [6] was inactive.
As to `Cn1cc[nH]c1=S`, the efficacy in test [1] is -16% (inactive). Further, the result in test [3], in test [13], in test [12], in [10], in test [5] and in [6] was inactive. For the same compound, the outcome in test [7], in [8] and in test [9] was inactive.
With `CCC[C@H](N[C@@H](C)C(=O)N1[C@H](C(=O)O)C[C@@H]2CCCC[C@@H]21)C(=O)OCC`, the efficacy in [1] was -25% (inactive). In addition, the compound was called inactive in [3], in test [13], in test [12], in test [10], in test [5] and in test [6]. Further, the result in test [7] and in [9] was inactive.
On to `COc1ccccc1OCCNCC(O)COc1cccc2[nH]c3ccccc3c12` (stereo not given), for which the efficacy in test [1] is 67.7% (inactive). Further, the concentration at half-maximal activity (AC50) was 11.2 µM (active) in test [2], 2.24 µM (active) in test [12], 2.24 µM (active) in [6] and 10 µM (active) in [9]. The result in test [4] was inactive.
With `Cc1ccc2c(n1)Oc1ccc(C(C)C(=O)OCC(=O)N(C)C)cc1C2` (stereo not given), the efficacy in [1] was -14% (inactive) and -11.2% (inactive). The compound was called inactive in test [13], in test [12], in test [10] and in [6].
For the compound `O=[N+]([O-])c1ccc(O)c2ncccc12`, the efficacy in test [1] was -18.6% (inactive). In addition, the AC50 in test [13] is 31.6 µM (active); in test [12] it was 28.2 µM (active); in [6], 28.2 µM (active). Besides, the compound was classed as inactive in test [10].
Take `CC1(C)NC(=O)N(c2ccc([N+](=O)[O-])c(C(F)(F)F)c2)C1=O`: the efficacy in [1] is 16.8% (inactive). Further, the compound was called inactive in [3], in test [4], in [10], in [5], in [6] and in test [7]. The result in test [8] and in test [9] was inactive.
For `CC[C@@H](CO)NC(=O)[C@@H]1C=C2c3cccc4[nH]cc(c34)C[C@H]2N(C)C1`, the efficacy in test [1] was -16.2% (inactive). Besides, the concentration at half-maximal activity (AC50) is 7.94 µM (active) in [13], 10 µM (active) in test [12] and 10 µM (active) in test [6]. Further, the result in test [10] was inactive.
Turning to `CCCCc1oc2ccccc2c1C(=O)c1cc(I)c(OCCN(CC)CC)c(I)c1`, in [1], the efficacy was 105% (inactive). Further, in [3], the compound was classed as inactive. Further, the values for the concentration at half-maximal activity (AC50) in test [13], in test [12] and in test [6] were 3.55 µM (active), 2.82 µM (active) and 2.82 µM (active), respectively.
For `NC(=O)c1cn(Cc2c(F)cccc2F)nn1`, the efficacy in test [1] is -11.2% (inactive). In addition, the outcome in [2], in test [4], in test [13], in test [10], in [5] and in [6] was inactive. In addition, the outcome in test [7], in test [8] and in test [9] was inactive.
Consider `Cc1ccccc1C(=O)Nc1ccc(C(=O)N2CCCC(O)c3cc(Cl)ccc32)c(C)c1` (stereo not given), for which the efficacy in test [1] is 54.1% (inactive). The compound was classed as inactive in [2], in test [4], in [8] and in test [9]. Further, the AC50 in [13], in [12] and in test [6] was 25.1 µM (active) in each case.
With `O=C(CCCN1CCC(O)(c2ccc(Cl)cc2)CC1)c1ccc(F)cc1`, in [1], the efficacy was 61.7% (inactive). Also, the compound was classed as inactive in [3] and in test [4]. Also, the concentration at half-maximal activity (AC50) in test [13], in [12] and in test [6] was 10 µM (active) in each case.
Turning to `Cc1ccc(S(=O)(=O)N[C@@H](CCCCN)C(=O)CCl)cc1`, the efficacy in test [1] is 32.6% (inactive). For the same compound, the AC50 is 14.1 µM (active) in [13] and 28.2 µM (active) in test [6]. Further, the outcome in test [12] and in [10] was inactive.
With `Clc1ccc(CCC(Cn2ccnc2)Sc2c(Cl)cccc2Cl)cc1` (stereo not given), the efficacy in test [1] was -22% (inactive). The values for the half-maximal activity concentration (AC50) in [13], in test [12] and in [6] were 25.1 µM (active), 22.4 µM (active) and 22.4 µM (active), respectively. The compound was called inactive in test [10].
`CCN1/C(=C/C=C/c2sc3ccccc3[n+]2CC)Sc2ccccc21`: the efficacy in test [1] was 26.7% (inactive). Moreover, the call in test [13], in test [12], in [10] and in [6] was inactive.
Consider `O=C1CCC(N2C(=O)c3ccccc3C2=O)C(=O)N1` (stereo not given), for which the efficacy in [1] is -16.4% (inactive). The call in test [3], in test [4], in test [13], in [12], in test [10] and in [5] was inactive. Also, the result in test [6], in test [7], in test [8] and in test [9] was inactive.
Regarding `O=C1C(=O)c2ccccc2C(O)=C1C1CCC(c2ccc(Cl)cc2)CC1` (stereo not given), the efficacy in test [1] is 18.6% (inactive). For the same compound, the result in test [2], in test [3], in [10], in test [5], in [6] and in [7] was inactive. Besides, the outcome in test [9] was inactive.
Regarding `CC(C)OC(=O)C(C)(C)Oc1ccc(C(=O)c2ccc(Cl)cc2)cc1`, the efficacy in test [1] is 75.8% (inactive). For the same compound, the outcome in test [3], in test [4], in test [13], in test [12], in test [6] and in [7] was inactive. Moreover, the result in [8] and in test [9] was inactive.
